# Experimental data from the supplement of paper PMC4466140.
# Experiments:
# Assay in all cases: SPOT peptide array binding signal intensity (averaged, normalized) (arbitrary units (background-subtracted, floor 0; scale differs between SH3 domains)); higher = stronger binding of the SH3 domain to the peptide
# [1] = target: SpBzz1-D2
# Outline: (§1)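 SH3 domains from four yeast species were expressed as GST fusions in E. coli BL21(DE3) and purified on glutathione Sepharose. Each was incubated at 10 μg/ml overnight at 4°C in TBS-based blocking buffer on cellulose membranes bearing synthetic 15-mer peptides, in which serines replaced cysteines. Bound protein was detected with anti-GST antibody, an HRP anti-mouse secondary and luminol, then imaged and quantified with Genespotter. The binding signal is the normalized, background-subtracted spot intensity averaged over replicates, in arbitrary units that are not the same from one domain to another.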
# [2] = target: SpCyk3
# Outline: as §1
# [3] = target: SpHof1
# Outline: as §1
# [4] = target: SpHof1-2
# Outline: as §1
# [5] = target: SpHof1-3
# Outline: as §1
# [6] = target: SpHse1
# Outline: as §1
# [7] = target: SpLsb1
# Outline: as §1
# [8] = target: SpLsb4
# Outline: as §1
# [9] = target: SpMyo1
# Outline: as §1
# [10] = target: SpNbp2
# Outline: as §1
# [11] = target: SpPex13
# Outline: as §1
# [12] = target: SpRvs167
# Outline: as §1
# [13] = target: SpSla1-D1-D2
# Outline: as §1
# [14] = target: SpSla1-D3
# Outline: as §1
# [15] = target: AgAbp1
# Outline: as §1
# [16] = target: AgBbc1
# Outline: as §1
# [17] = target: AgBem1-D1
# Outline: as §1
# [18] = target: AgBzz1-D1
# Outline: as §1
# [19] = target: AgBzz1-D2
# Outline: as §1
# [20] = target: AgCyk3
# Outline: as §1
# [21] = target: AgFus1
# Outline: as §1
# [22] = target: AgHof1
# Outline: as §1
# [23] = target: AgHse1
# Outline: as §1
# [24] = target: AgLsb1
# Outline: as §1
# [25] = target: AgLsb4
# Outline: as §1
# [26] = target: AgMyo5
# Outline: as §1
# [27] = target: AgNbp2
# Outline: as §1
# [28] = target: AgRvs167
# Outline: as §1
# [29] = target: AgSho1
# Outline: as §1
# [30] = target: AgSla1-D1-D2
# Outline: as §1
# [31] = target: AgSla1-D3
# Outline: as §1
# [32] = target: CaAbp1-D1
# Outline: as §1
# [33] = target: CaAbp1-D2
# Outline: as §1
# [34] = target: CaBbc1
# Outline: as §1
# [35] = target: CaBem1-D1
# Outline: as §1
# [36] = target: CaBzz1-D1
# Outline: as §1
# [37] = target: CaBzz1-D2
# Outline: as §1
# [38] = target: CaCyk3
# Outline: as §1
# [39] = target: CaFus1
# Outline: as §1
# [40] = target: CaHof1
# Outline: as §1
# [41] = target: CaHse1
# Outline: as §1
# [42] = target: CaLsb1
# Outline: as §1
# [43] = target: CaLsb4
# Outline: as §1
# [44] = target: CaMyo5
# Outline: as §1
# [45] = target: CaNbp2
# Outline: as §1
# [46] = target: CaRvs167
# Outline: as §1
# [47] = target: CaRvs167-3
# Outline: as §1
# [48] = target: CaSho1
# Outline: as §1
# [49] = target: CaSla1-D1-D2
# Outline: as §1
# [50] = target: CaSla1-D3
# Outline: as §1
# [51] = target: ScAbp1
# Outline: as §1
# [52] = target: ScBbc1
# Outline: as §1
# [53] = target: ScBem1-D1
# Outline: as §1
# [54] = target: ScBzz1-D1
# Outline: as §1
# [55] = target: ScBzz1-D2
# Outline: as §1
# [56] = target: ScCyk3
# Outline: as §1
# [57] = target: ScFus1
# Outline: as §1
# [58] = target: ScHof1
# Outline: as §1
# [59] = target: ScHse1
# Outline: as §1
# [60] = target: ScLsb1
# Outline: as §1
# [61] = target: ScLsb2
# Outline: as §1
# [62] = target: ScLsb3
# Outline: as §1
# [63] = target: ScLsb4
# Outline: as §1
# [64] = target: ScMyo3
# Outline: as §1
# [65] = target: ScMyo5
# Outline: as §1
# [66] = target: ScNbp2
# Outline: as §1
# [67] = target: ScPex13
# Outline: as §1
# [68] = target: ScRvs167
# Outline: as §1
# [69] = target: ScSho1
# Outline: as §1
# [70] = target: ScSla1-D1-D2
# Outline: as §1
# [71] = target: ScSla1-D3
# Outline: as §1
# [72] = target: SpAbp1-D1
# Outline: as §1
# [73] = target: SpBbc1
# Outline: as §1
# [74] = target: SpBzz1-D1
# Outline: as §1
binder,measurement,setting,value
FTLPPPPPPPGLDEL,SPOT peptide array binding signal intensity,[1],9.25
same,SPOT peptide array binding signal intensity,[2],≤ 0
same,SPOT peptide array binding signal intensity,[3],2.5
same,SPOT peptide array binding signal intensity,[4],1
same,SPOT peptide array binding signal intensity,[5],5.75
same,SPOT peptide array binding signal intensity,[6],≤ 0
same,SPOT peptide array binding signal intensity,[7],≤ 0
same,SPOT peptide array binding signal intensity,[8],≤ 0
same,SPOT peptide array binding signal intensity,[9],1110
same,SPOT peptide array binding signal intensity,[10],≤ 0
same,SPOT peptide array binding signal intensity,[11],≤ 0
same,SPOT peptide array binding signal intensity,[12],16.7
same,SPOT peptide array binding signal intensity,[13],≤ 0
same,SPOT peptide array binding signal intensity,[14],≤ 0
DLPLPDLPPEPPTEL,SPOT peptide array binding signal intensity,[15],≤ 0
same,SPOT peptide array binding signal intensity,[16],≤ 0
same,SPOT peptide array binding signal intensity,[17],≤ 0
same,SPOT peptide array binding signal intensity,[18],≤ 0
same,SPOT peptide array binding signal intensity,[19],2
same,SPOT peptide array binding signal intensity,[20],0.5
same,SPOT peptide array binding signal intensity,[21],≤ 0
same,SPOT peptide array binding signal intensity,[22],54.5
same,SPOT peptide array binding signal intensity,[23],10.5
same,SPOT peptide array binding signal intensity,[24],≤ 0
same,SPOT peptide array binding signal intensity,[25],≤ 0
same,SPOT peptide array binding signal intensity,[26],207
same,SPOT peptide array binding signal intensity,[27],≤ 0
same,SPOT peptide array binding signal intensity,[28],≤ 0
same,SPOT peptide array binding signal intensity,[29],≤ 0
same,SPOT peptide array binding signal intensity,[30],2
same,SPOT peptide array binding signal intensity,[31],≤ 0
same,SPOT peptide array binding signal intensity,[32],≤ 0
same,SPOT peptide array binding signal intensity,[33],≤ 0
same,SPOT peptide array binding signal intensity,[34],≤ 0
same,SPOT peptide array binding signal intensity,[35],≤ 0
same,SPOT peptide array binding signal intensity,[36],≤ 0
same,SPOT peptide array binding signal intensity,[37],≤ 0
same,SPOT peptide array binding signal intensity,[38],≤ 0
same,SPOT peptide array binding signal intensity,[39],≤ 0
same,SPOT peptide array binding signal intensity,[40],2.5
same,SPOT peptide array binding signal intensity,[41],1
same,SPOT peptide array binding signal intensity,[42],0.5
same,SPOT peptide array binding signal intensity,[43],≤ 0
same,SPOT peptide array binding signal intensity,[44],0.75
same,SPOT peptide array binding signal intensity,[45],≤ 0
same,SPOT peptide array binding signal intensity,[46],0.333
same,SPOT peptide array binding signal intensity,[47],2.5
same,SPOT peptide array binding signal intensity,[48],9.5
same,SPOT peptide array binding signal intensity,[49],≤ 0
same,SPOT peptide array binding signal intensity,[50],≤ 0
same,SPOT peptide array binding signal intensity,[51],4
same,SPOT peptide array binding signal intensity,[52],2.75
same,SPOT peptide array binding signal intensity,[53],≤ 0
same,SPOT peptide array binding signal intensity,[54],2
same,SPOT peptide array binding signal intensity,[55],2
same,SPOT peptide array binding signal intensity,[56],2
same,SPOT peptide array binding signal intensity,[57],≤ 0
same,SPOT peptide array binding signal intensity,[58],206
same,SPOT peptide array binding signal intensity,[59],≤ 0
same,SPOT peptide array binding signal intensity,[60],≤ 0
same,SPOT peptide array binding signal intensity,[61],≤ 0
same,SPOT peptide array binding signal intensity,[62],≤ 0
same,SPOT peptide array binding signal intensity,[63],≤ 0
same,SPOT peptide array binding signal intensity,[64],384
same,SPOT peptide array binding signal intensity,[65],646
same,SPOT peptide array binding signal intensity,[66],≤ 0
same,SPOT peptide array binding signal intensity,[67],≤ 0
same,SPOT peptide array binding signal intensity,[68],≤ 0
same,SPOT peptide array binding signal intensity,[69],≤ 0
same,SPOT peptide array binding signal intensity,[70],≤ 0
same,SPOT peptide array binding signal intensity,[71],≤ 0
same,SPOT peptide array binding signal intensity,[72],≤ 0
same,SPOT peptide array binding signal intensity,[73],≤ 0
same,SPOT peptide array binding signal intensity,[74],≤ 0
same,SPOT peptide array binding signal intensity,[1],≤ 0
same,SPOT peptide array binding signal intensity,[2],≤ 0
same,SPOT peptide array binding signal intensity,[3],≤ 0
same,SPOT peptide array binding signal intensity,[4],3
same,SPOT peptide array binding signal intensity,[5],0.5
same,SPOT peptide array binding signal intensity,[6],≤ 0
same,SPOT peptide array binding signal intensity,[7],≤ 0
same,SPOT peptide array binding signal intensity,[8],≤ 0
same,SPOT peptide array binding signal intensity,[9],328
same,SPOT peptide array binding signal intensity,[10],≤ 0
same,SPOT peptide array binding signal intensity,[11],≤ 0
same,SPOT peptide array binding signal intensity,[12],≤ 0
same,SPOT peptide array binding signal intensity,[13],≤ 0
same,SPOT peptide array binding signal intensity,[14],≤ 0
